Results filed as inconclusive are left out. Active and inactive are the calls of the source. The calls were made as follows: active = hit-call score of the fitted dose curve at least 0.9, where 1 is the maximum; inconclusive = response in the unintended direction; inactive = score below 0.9.
System: not listed separately
Assay: Tanguay_ZF_120hpf_TRUN_legacy: (Legacy) Oregon State University Tanguay Lab 120 Hour Post-fertilization zebrafish Assay for Truncated Body (AID 2283655)
Outline: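 Truncated body is recorded as a binary endpoint at 120 hpf by brightfield imaging of wild-type 5D larvae. Exposure runs statically from 6 hpf at 28C with 0.64% DMSO; embryos dying earlier are not scored.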

**Q.** Which outcome does the source give for COC(=O)[C@H]1[C@H]2C[C@@H]3c4[nH]c5cc(OC)ccc5c4CCN3C[C@H]2C[C@@H](OC(=O)c2cc(OC)c(OC)c(OC)c2)[C@@H]1OC here?
**A.** inactive

**Q.** With NC=O as the molecule, how does the outcome read?
**A.** inactive

**Q.** Which outcome does the source give for CC(=O)O here?
**A.** inactive

**Q.** For CC1=C(C)S(=O)(=O)CCS1(=O)=O, which outcome is on record?
**A.** inactive

**Q.** Which outcome does the source give for OCC(CO)n1cnc(-c2ccc(F)cc2)c1-c1ccnc(Oc2ccccc2)n1 here?
**A.** inactive

**Q.** Which outcome does the source give for NCCOCCOCCN here?
**A.** inactive

**Q.** With Cc1cc(SC2=C(O)C[C@@](CCc3ccc(N)cc3)(C(C)C)OC2=O)c(C(C)(C)C)cc1CO as the molecule, how does the outcome read?
**A.** inactive

**Q.** For C#CC(O)C(CC)CCCC (stereo not drawn), which outcome is on record?
**A.** inactive

**Q.** Which outcome does the source give for O=C(O)c1cccnc1 here?
**A.** inactive

**Q.** For O=C(NS(=O)(=O)/C=C/c1cccs1)c1ccc(F)cc1Br, which outcome is on record?
**A.** inactive

**Q.** Which outcome does the source give for Nc1nc(Cl)nc2c1ncn2[C@H]1C[C@H](O)[C@@H](CO)O1 here?
**A.** inactive

**Q.** Which outcome does the source give for C/C=C/c1ccc(OC)cc1 here?
**A.** inactive

**Q.** With C=CCc1ccc(OC)c(OC)c1 as the molecule, how does the outcome read?
**A.** inactive

**Q.** With COc1ccc(OC(F)(F)F)cc1CN[C@H]1CCCN[C@H]1c1ccccc1 as the molecule, how does the outcome read?
**A.** inactive

**Q.** With CC(C)(C)c1ccccc1 as the molecule, how does the outcome read?
**A.** inactive

**Q.** For S=c1[nH]c2ccccc2s1, which AC50 is on record?
**A.** 11.4 µM (active)

**Q.** Which outcome does the source give for CC(C)c1cccc(C(C)C)c1NC(=O)NS(=O)(=O)c1cc(C(C)(C)O)co1 here?
**A.** inactive

**Q.** With CC1(C)C(=O)NC(=O)N1CO as the molecule, how does the outcome read?
**A.** inactive

**Q.** For COC(=O)CCCC(=O)OC, which outcome is on record?
**A.** inactive

**Q.** For CC(=O)[C@@]1(O)CC[C@H]2[C@@H]3CCC4=CC(=O)CC[C@]4(C)[C@H]3CC[C@@]21C, which outcome is on record?
**A.** inactive

**Q.** For CCCCCCC(C=O)=Cc1ccccc1, which outcome is on record?
**A.** inactive

**Q.** With COC(=O)CCC(=O)OC as the molecule, how does the outcome read?
**A.** inactive

**Q.** For O=C1c2c(O)cccc2Cc2cccc(O)c21, which outcome is on record?
**A.** inactive

**Q.** For Oc1ccc(O)cc1, which outcome is on record?
**A.** inactive

**Q.** For CSc1ccc(Oc2ccc(S(N)(=O)=O)cc2CN(C)C)cc1C, which outcome is on record?
**A.** inactive

**Q.** With CCCCC(CC)CO (stereo not drawn) as the molecule, how does the outcome read?
**A.** inactive

System: not listed separately
Assay: Tanguay_ZF_120hpf_NC_legacy: (Legacy) Oregon State University Tanguay Lab 120 Hour Post-fertilization zebrafish Assay for Notochord and Tail Malformation (AID 2283656)
Outline: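 Binary notochord-distortion calls, made by brightfield inspection, form the read-out; activity is fitted in the positive direction against DMSO. Exposure ran statically from 6 to 120 hpf at 28C with 0.64% DMSO.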

**Q.** With CC(C)(O)c1ccc(CNC(=O)c2cccnc2Oc2ccc(F)cc2)cc1 as the molecule, how does the outcome read?
**A.** inactive

**Q.** With Cc1cn([C@H]2C=C[C@@H](CO)O2)c(=O)[nH]c1=O as the molecule, how does the outcome read?
**A.** inactive

**Q.** With COC(=O)[C@H]1[C@H]2C[C@@H]3c4[nH]c5cc(OC)ccc5c4CCN3C[C@H]2C[C@@H](OC(=O)c2cc(OC)c(OC)c(OC)c2)[C@@H]1OC as the molecule, how does the outcome read?
**A.** inactive

**Q.** With NC=O as the molecule, how does the outcome read?
**A.** inactive

**Q.** For CC(=O)O, which outcome is on record?
**A.** inactive

**Q.** For OCC(CO)n1cnc(-c2ccc(F)cc2)c1-c1ccnc(Oc2ccccc2)n1, which outcome is on record?
**A.** inactive

**Q.** With Cc1cc(SC2=C(O)C[C@@](CCc3ccc(N)cc3)(C(C)C)OC2=O)c(C(C)(C)C)cc1CO as the molecule, how does the outcome read?
**A.** inactive

**Q.** For C#CC(O)C(CC)CCCC (stereo not drawn), which outcome is on record?
**A.** inactive

**Q.** Which outcome does the source give for O=C(O)c1cccnc1 here?
**A.** inactive

**Q.** With O=C(NS(=O)(=O)/C=C/c1cccs1)c1ccc(F)cc1Br as the molecule, how does the outcome read?
**A.** inactive

**Q.** With Nc1nc(Cl)nc2c1ncn2[C@H]1C[C@H](O)[C@@H](CO)O1 as the molecule, how does the outcome read?
**A.** inactive

**Q.** For C/C=C/c1ccc(OC)cc1, which outcome is on record?
**A.** inactive

**Q.** With C=CCc1ccc(OC)c(OC)c1 as the molecule, how does the outcome read?
**A.** inactive

**Q.** Which outcome does the source give for CC(C)(C)c1ccccc1 here?
**A.** inactive

**Q.** With S=c1[nH]c2ccccc2s1 as the molecule, how does the AC50 read?
**A.** 51.8 µM (active)

**Q.** For CC(C)c1cccc(C(C)C)c1NC(=O)NS(=O)(=O)c1cc(C(C)(C)O)co1, which outcome is on record?
**A.** inactive

**Q.** Which outcome does the source give for CC1(C)C(=O)NC(=O)N1CO here?
**A.** inactive

**Q.** With COC(=O)CCCC(=O)OC as the molecule, how does the outcome read?
**A.** inactive

**Q.** Which outcome does the source give for CC(=O)[C@@]1(O)CC[C@H]2[C@@H]3CCC4=CC(=O)CC[C@]4(C)[C@H]3CC[C@@]21C here?
**A.** inactive

**Q.** Which outcome does the source give for CCCCCCC(C=O)=Cc1ccccc1 here?
**A.** inactive

**Q.** Which outcome does the source give for COC(=O)CCC(=O)OC here?
**A.** inactive

**Q.** For O=C1c2c(O)cccc2Cc2cccc(O)c21, which outcome is on record?
**A.** inactive

**Q.** For CC(N)=O, which outcome is on record?
**A.** inactive

System: Thyroperoxidase (TPO), gene 54314
Assay: CCTE_Simmons_AUR_rTPO: CCTE's Amplex UltraRed Assay for Thyroperoxidase (TPO) Inhibition, Simmons Lab (AID 2283662);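 as to AC50: potency for loss of signal meaning inhibition of peroxidase activity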
Outline: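 Cell-free peroxidase activity assay using rat thyroid gland microsomes with excess H2O2 (300 uM) and 25 uM Amplex UltraRed. Compounds tested from 5 nM to 87.5 uM; fluorescence measured after 30 min at 37C, analysed relative to DMSO baseline.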

**Q.** Which AC50 does the source give for COC(=O)[C@H]1[C@H]2C[C@@H]3c4[nH]c5cc(OC)ccc5c4CCN3C[C@H]2C[C@@H](OC(=O)c2cc(OC)c(OC)c(OC)c2)[C@@H]1OC here?
**A.** 7.3 µM (active)

**Q.** For Cc1cc(SC2=C(O)C[C@@](CCc3ccc(N)cc3)(C(C)C)OC2=O)c(C(C)(C)C)cc1CO, which AC50 is on record?
**A.** 0.738 µM (active)

**Q.** With C/C=C/c1ccc(OC)cc1 as the molecule, how does the AC50 read?
**A.** 28.4 µM (active)

**Q.** For S=c1[nH]c2ccccc2s1, which AC50 is on record?
**A.** 0.433 µM (active)

**Q.** For CC1(C)C(=O)NC(=O)N1CO, which outcome is on record?
**A.** inactive

**Q.** Which AC50 does the source give for O=C1c2c(O)cccc2Cc2cccc(O)c21 here?
**A.** 11.9 µM (active)

**Q.** Which AC50 does the source give for Oc1ccc(O)cc1 here?
**A.** 0.767 µM (active)

System: not listed separately
Assay: CCTE_Simmons_CellTiterGLO_HEK293T: Viability Assessment in CCTE's Assays for Thyroperoxidase (TPO) Inhibition, Simmons Lab (AID 2283665);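 as to AC50: cells exposed to compound for 24 h before readout; actives reduce ATP signal below DMSO vehicle meaning cytotoxicity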
Outline: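 Luminescent ATP readout (CellTiter-Glo, 20 min at room temperature) after 24 hr exposure of HEK293T cells to 5 nM–87.5 uM final compound; signal loss relative to DMSO vehicle indicated cytotoxicity; dichlone titrated as positive control.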

**Q.** For COC(=O)[C@H]1[C@H]2C[C@@H]3c4[nH]c5cc(OC)ccc5c4CCN3C[C@H]2C[C@@H](OC(=O)c2cc(OC)c(OC)c(OC)c2)[C@@H]1OC, which AC50 is on record?
**A.** 45.3 µM (active)

**Q.** Which AC50 does the source give for Cc1cc(SC2=C(O)C[C@@](CCc3ccc(N)cc3)(C(C)C)OC2=O)c(C(C)(C)C)cc1CO here?
**A.** 3.9 µM (active)

**Q.** Which outcome does the source give for C/C=C/c1ccc(OC)cc1 here?
**A.** inactive

**Q.** For S=c1[nH]c2ccccc2s1, which outcome is on record?
**A.** inactive

**Q.** With CC1(C)C(=O)NC(=O)N1CO as the molecule, how does the outcome read?
**A.** inactive

**Q.** For O=C1c2c(O)cccc2Cc2cccc(O)c21, which outcome is on record?
**A.** inactive

**Q.** For Oc1ccc(O)cc1, which AC50 is on record?
**A.** 35.4 µM (active)

System: not listed separately
Assay: Tanguay_ZF_120hpf_TR_legacy: (Legacy) Oregon State University Tanguay Lab 120 Hour Post-fertilization zebrafish Assay for Touch Response (AID 2283667)
Outline: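 Readout is presence or absence of touch response in 120 hpf zebrafish larvae, assessed by brightfield observation after continuous static exposure at 28C. Final vehicle was 0.64% (vol/vol) DMSO.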

**Q.** For CC(C)(O)c1ccc(CNC(=O)c2cccnc2Oc2ccc(F)cc2)cc1, which outcome is on record?
**A.** inactive

**Q.** With Cc1cn([C@H]2C=C[C@@H](CO)O2)c(=O)[nH]c1=O as the molecule, how does the outcome read?
**A.** inactive

**Q.** With COC(=O)[C@H]1[C@H]2C[C@@H]3c4[nH]c5cc(OC)ccc5c4CCN3C[C@H]2C[C@@H](OC(=O)c2cc(OC)c(OC)c(OC)c2)[C@@H]1OC as the molecule, how does the outcome read?
**A.** inactive

**Q.** For NC=O, which outcome is on record?
**A.** inactive

**Q.** For CC(=O)O, which outcome is on record?
**A.** inactive

**Q.** For CC1=C(C)S(=O)(=O)CCS1(=O)=O, which outcome is on record?
**A.** inactive

**Q.** Which outcome does the source give for OCC(CO)n1cnc(-c2ccc(F)cc2)c1-c1ccnc(Oc2ccccc2)n1 here?
**A.** inactive

**Q.** Which outcome does the source give for Cc1cc(SC2=C(O)C[C@@](CCc3ccc(N)cc3)(C(C)C)OC2=O)c(C(C)(C)C)cc1CO here?
**A.** inactive

**Q.** Which outcome does the source give for C#CC(O)C(CC)CCCC (stereo not drawn) here?
**A.** inactive

**Q.** With O=C(NS(=O)(=O)/C=C/c1cccs1)c1ccc(F)cc1Br as the molecule, how does the outcome read?
**A.** inactive

**Q.** Which outcome does the source give for Nc1nc(Cl)nc2c1ncn2[C@H]1C[C@H](O)[C@@H](CO)O1 here?
**A.** inactive

**Q.** With COc1ccc(OC(F)(F)F)cc1CN[C@H]1CCCN[C@H]1c1ccccc1 as the molecule, how does the outcome read?
**A.** inactive

**Q.** With CC(C)(C)c1ccccc1 as the molecule, how does the outcome read?
**A.** inactive

**Q.** Which AC50 does the source give for S=c1[nH]c2ccccc2s1 here?
**A.** 12.3 µM (active)

**Q.** Which outcome does the source give for CC(C)c1cccc(C(C)C)c1NC(=O)NS(=O)(=O)c1cc(C(C)(C)O)co1 here?
**A.** inactive

**Q.** With CC1(C)C(=O)NC(=O)N1CO as the molecule, how does the outcome read?
**A.** inactive

**Q.** For COC(=O)CCCC(=O)OC, which outcome is on record?
**A.** inactive

**Q.** With CC(=O)[C@@]1(O)CC[C@H]2[C@@H]3CCC4=CC(=O)CC[C@]4(C)[C@H]3CC[C@@]21C as the molecule, how does the outcome read?
**A.** inactive

**Q.** Which outcome does the source give for CCCCCCC(C=O)=Cc1ccccc1 here?
**A.** inactive

**Q.** For COC(=O)CCC(=O)OC, which outcome is on record?
**A.** inactive

**Q.** For Oc1ccc(O)cc1, which outcome is on record?
**A.** inactive

**Q.** For CC(N)=O, which outcome is on record?
**A.** inactive

**Q.** With CSc1ccc(Oc2ccc(S(N)(=O)=O)cc2CN(C)C)cc1C as the molecule, how does the AC50 read?
**A.** 50.9 µM (active)

**Q.** For CCCCC(CC)CO (stereo not drawn), which outcome is on record?
**A.** inactive

**Q.** Which outcome does the source give for CC(=O)O[C@]1(C(C)=O)CC[C@H]2[C@@H]3C=C(Cl)C4=CC(=O)[C@@H]5C[C@@H]5[C@]4(C)[C@H]3CC[C@@]21C here?
**A.** inactive

Source: PubChem BioAssay (EPA / NIEHS)
